This excerpt belongs to a sample that is enriched for hits.
STK33 inh = inhibitors of human STK33 kinase. Q9BYT3. inhibition, % at 12.5 µM. ADP-Glo luminescence, MBP substrate. 27,000 tested, 0.44% active; in the data active = inhibition above about 20%
Target sequence (Q9BYT3 whole entry, looked up): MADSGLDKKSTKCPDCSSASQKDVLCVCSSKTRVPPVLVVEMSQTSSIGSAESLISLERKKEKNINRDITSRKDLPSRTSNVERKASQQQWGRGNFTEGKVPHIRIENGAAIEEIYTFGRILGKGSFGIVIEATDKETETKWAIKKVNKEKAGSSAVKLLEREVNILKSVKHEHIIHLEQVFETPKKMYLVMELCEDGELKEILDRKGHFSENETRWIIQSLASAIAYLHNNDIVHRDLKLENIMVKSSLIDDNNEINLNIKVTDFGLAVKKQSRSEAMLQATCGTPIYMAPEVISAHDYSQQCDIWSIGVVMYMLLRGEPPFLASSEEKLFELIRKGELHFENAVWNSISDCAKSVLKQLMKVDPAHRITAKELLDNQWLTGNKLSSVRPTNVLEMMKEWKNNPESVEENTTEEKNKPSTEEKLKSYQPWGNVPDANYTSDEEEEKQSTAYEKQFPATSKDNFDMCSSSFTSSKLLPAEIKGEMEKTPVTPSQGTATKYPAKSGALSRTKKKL
NOMO-1 viab = STK33 inhibitor candidate reducing NOMO-1 cell viability; NOMO-1 AML viability, CellTiter-Glo luminescence, 72 h; inhibition, % (test concentration not listed); 37,000 tested, 7.5% active; AID 2330; in the data active = inhibition above about 80%
PD-1 reverse act = reversal of PD-1 mediated T-cell inhibition; primary human CD4 T cells, PD-L1 beads, CellTiter-Glo 96 h; activation, % (concentration not given with the values); 29,000 tested, under 10 active; AID 2316; call rule not given here;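 note: 0% = median vehicle wells and 100% = positive control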
Starred values were filed as active, the others as inactive; ? = inconclusive; . = no result shown.

SMILES | STK33 inh | NOMO-1 viab | PD-1 reverse act
CCc1cccc(C)c1NC(=O)CSc1nc2sc3c(c2c(=O)n1C)CCC(C)C3 (stereo not drawn) | 3.8 | 95.1* | .
CCC1(C)Cc2c(sc3nc(SC)nc(SCC(=O)Nc4ccc(C)cc4)c23)CO1 (stereo not drawn) | 3.1 | -10.1 | .
CC(=O)Nc1ccc(Br)cc1 | . | -14.6 | 1.9
COC(=O)NCC12CC3CC(CC(C3)C1)C2 | -0.4 | 40.6 | -0.5
Cn1c(SCC(=O)Nc2ccccc2[N+](=O)[O-])nc2ccccc2c1=O | -9.2 | 30.7 | 1.5
CC(C)NC(=O)Nc1ccc2c(c1)C(=O)N([C@H](C)CO)C[C@H](C)[C@H](CN(C)Cc1ccc(-c3ccccc3)cc1)O2 | . | 5.0 | -0.2
Cc1ccc(OCC(=O)Nc2cccc(-c3nc4cc(Cl)ccc4o3)c2C)cc1C | -0.4 | 14.5 | -3.2
CSC1=N/C(=C\c2ccc(Cl)cc2)C(=O)N1CCOc1ccc(Cl)cc1 | 1.4 | 9.1 | 2.9
Cn1cnnc1SCC(=O)N1c2ccccc2Sc2ccc(C(F)(F)F)cc21 | -0.2 | 7.1 | -1.6
C[C@H]1CN([C@@H](C)CO)C(=O)Cc2cc(NC(=O)Nc3ccc(C(F)(F)F)cc3)ccc2O[C@H]1CN(C)Cc1ccc(Cl)c(Cl)c1 | -1.5 | 135.7* | -17.1
COc1ccc(C(OC(=O)c2ccccc2)c2nccc3ccccc23)cc1 (stereo not drawn) | . | 105.4* | -0.7
COC(=O)c1ccc(OCC(O)Cn2c(C)nc3ccccc32)cc1 (stereo not drawn) | 0.4 | 68.2 | -1.6
Cn1c(=O)c2c(nc(SCc3nn[nH]n3)n2Cc2ccccc2)n(C)c1=O | 0.6 | -17.9 | 1.7
COc1ccc(OC)c(NC(=O)c2c(NC(=O)c3ccco3)sc3c2CCC3)c1 | -2.8 | 0.2 | 4.3
COc1ccc(OC)c(NC(=O)c2c(NC(=O)c3ccccc3)sc3c2CCC(C)C3)c1 (stereo not drawn) | 1.4 | 12.2 | .
O=C(Nc1ccc(-c2ccccc2)cc1)C1CC1c1ccccc1 (stereo not drawn) | . | 32.0 | -0.2
COc1ccc(S(=O)(=O)Nc2ccc3c(c2)CC(=O)N([C@H](C)CO)C[C@H](C)[C@H](CN(C)Cc2ccc(-c4ccccc4)cc2)O3)cc1 | 3.8 | 88.3* | .
Cc1sc2nc(SCc3nc4ccccc4[nH]3)n(-c3ccccc3)c(=O)c2c1C | 1.3 | 70.1 | -5.1
O=C(CSc1nc2ccccc2[nH]1)Nc1cccc(Cl)c1Cl | 2.1 | -2.8 | .
O=C(CCCN1C(=O)c2ccccc2C1=O)Nc1ccc(Cl)cc1 | 0.1 | 7.5 | .
CC(C)=CCc1cc2c(cc1O)O[C@H]1c3ccc(O)c(O)c3OC[C@@H]21 | -5.1 | 104.7* | -2.2
Cc1nc2c([nH]1)C1(CCC(c3ccccc3)CC1)C(C#N)=C(N)O2 (stereo not drawn) | . | 27.2 | -1.5
C[C@H]1CN([C@@H](C)CO)C(=O)c2cccc(NC(=O)Nc3ccc(F)cc3)c2O[C@H]1CN(C)S(=O)(=O)c1ccc(Cl)cc1 | . | 100.3* | -5.7
CCc1ccc(OCC(=O)Nc2sc3c(c2C(=O)OC)CCC3)c(Br)c1 | -4.8 | 2.2 | 0.5
O=C(CSc1nnc(-c2cccc(Br)c2)n1-c1ccccc1)Nc1ccccc1[N+](=O)[O-] | -0.5 | 18.2 | 1.1
SMILES | STK33 inh | NOMO-1 viab | PD-1 reverse act
Cc1ccc(NC(=O)CSc2nc(-c3cccs3)cc(C(F)(F)F)n2)c([N+](=O)[O-])c1 | 7.7 | 107.0* | -0.3
Cc1cc(-c2nc3ccccc3s2)ccc1NC(=O)COc1ccccc1[N+](=O)[O-] | -1.3 | 40.9 | .
C[C@@H]1CN([C@@H](C)CO)C(=O)Cc2cc(NC(=O)Nc3ccc(C(F)(F)F)cc3)ccc2O[C@@H]1CN(C)C(=O)NC1CCCCC1 | -0.4 | 112.8* | -2.5
C[C@@H]1CN([C@H](C)CO)C(=O)Cc2cc(NC(=O)Nc3ccc4c(c3)OCO4)ccc2O[C@H]1CN(C)Cc1ccccc1 | -4.3 | -0.6 | .
NC(=O)c1ccccc1NC(=O)COc1cccc2ccccc12 | 4.2 | 14.7 | -1.4
C[C@@H]1CN([C@H](C)CO)C(=O)Cc2cc(NC(=O)Nc3ccc(C(F)(F)F)cc3)ccc2O[C@@H]1CN(C)Cc1ccc(C(F)(F)F)cc1 | -1.5 | 120.2* | -3.2
CN(CC(=O)Nc1ccc(Nc2ccccc2)cc1)S(=O)(=O)c1ccccc1 | 1.5 | . | .
C[C@@H]1CN([C@H](C)CO)C(=O)c2cc(NC(=O)Nc3ccc(C(F)(F)F)cc3)ccc2O[C@H]1CN(C)Cc1ccc(C(F)(F)F)cc1 | 0.2 | 114.4* | -10.0
COc1cc(NC(=O)COc2ccc([N+](=O)[O-])cc2)cc(OC)c1 | -0.5 | -6.8 | .
CCc1ccc(NC(=O)Cn2c(-c3nonc3N)nc3ccccc32)cc1 | -4.0 | 5.3 | .
CCN(CC)CCNc1ccc(CO)c2sc3ccccc3c(=O)c12 | 0.5 | 101.5* | .
O=C(CC(O)(CC(=O)OCc1ccc(O[C@@H]2O[C@H](CO)[C@@H](O)[C@H](O)[C@H]2O)cc1)C(=O)OCc1ccc(O[C@@H]2O[C@H](CO)[C@@H](O)[C@H](O)[C@H]2O)cc1)OCc1ccc(O[C@@H]2O[C@H](CO)[C@@H](O)[C@H](O)[C@H]2O)cc1 | -4.8 | 9.7 | -0.3
COc1ccc(NC(=O)Nc2ccc3c(c2)C(=O)N([C@@H](C)CO)C[C@H](C)[C@@H](CN(C)Cc2ccc(-c4ccccc4)cc2)O3)cc1 | 4.2 | 81.9* | -5.1
CC1=CC(C)(C)N2C(=O)C(=O)c3cc(OC(=O)CN4C(=O)c5cccc6cccc(c56)C4=O)cc1c32 | 1.0 | 119.0* | -13.2
Cc1c(Cl)c(C(F)(F)F)nn1CCCNC(=O)Nc1cccc([N+](=O)[O-])c1 | -3.0 | 56.6 | -0.7
S=C(NC1CCCCC1)C12CCC3CC(CC(C3)C1)C2 | . | 38.0 | -0.2
C[C@@H]1CN([C@@H](C)CO)C(=O)c2cccc(NC(=O)CCCCCC(=O)Nc3ccccc3N)c2O[C@@H]1CN(C)Cc1ccc2c(c1)OCO2 | . | ? | -1.3
CC1Oc2ccccc2OC1(O)c1ccc(Br)cc1 (stereo not drawn) | . | 106.4* | -0.5
COC(=O)C[C@@H]1C(C(=O)O)=CO[C@@H](O[C@@H]2O[C@H](CO)[C@@H](O)[C@H](O)[C@H]2O)/C1=C\COC(=O)/C=C/c1ccccc1 | 1.5 | -8.4 | 2.1
C[C@H](CO)N1C[C@H](C)[C@H](CN(C)Cc2ccc(Cl)c(Cl)c2)Oc2ccc(NC(=O)Nc3ccc4c(c3)OCO4)cc2C1=O | -0.5 | 88.3* | 0.9
COC(=O)C1=C(C)NC(=S)NC1c1cccc(OC)c1OCc1ccccc1 (stereo not drawn) | 2.6 | 9.3 | -2.8
C[C@@H]1CN([C@@H](C)CO)C(=O)Cc2cc(NC(=O)CCCCCC(=O)Nc3ccccc3N)ccc2O[C@@H]1CN(C)Cc1ccc(Oc2ccccc2)cc1 | . | 139.6* | -0.9
C=CCNC(=O)CSc1nccc(-c2sc3sc(Br)c(C)c3c2C)n1 | 12.1 | 109.6* | -0.6
CC(=O)Nc1ccccc1C(=O)OCc1cccc(C(=O)c2ccccc2)c1 | -0.5 | 35.3 | -1.2
